Test [1] can be described thus: inhibitors of TNFa-induced NFkB p65 translocation, primary screen, imaging, HUVEC, MLSMR starter and 10KST1 sets (AID 438;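 active = inhibition above 20% together with a positive visual image hit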;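 note: compound added about 3h40 before a 20 min TNFalpha stimulation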;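 for inhibition: signal is the nuclear over cytoplasmic p65 intensity ratio per well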). The following applies: HUVEC TNFa-induced p65 nuclear translocation; cell count: measured here: nuclei count (cytotoxicity indicator), at 2.08 µM; inhibition: at 2 µM, stronger effect = higher value, 0% TNFa-plus-vehicle, 100% no-TNFa wells.
A short description of test [2]: reduction of polyQ htt aggregates in cells – imaging, exon1htt(103Q)mCFP cells, high-content imaging, primary screen (AID 483;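 active = visual image review flags a hit and inhibition of aggregation exceeds 20%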;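 note: compound exposure lasted 3 days before fixation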;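 for nuclei count: percent of the per-plate median nuclei count of sample wells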). Particulars: exon1htt(103Q)mCFP cell line, aggregate imaging, at 2 µM; inhibition of aggregation: stronger effect = higher value; nuclei count: measured here: cell count, toxicity.
Test [3] is described as follows: endothelial E-selectin expression blockers – imaging, HUVEC, immunofluorescence, MLSMR starter and 10KST1 sets, primary screen (AID 487;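 active = visually confirmed hit in the image check and inhibition above 20%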;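 for inhibition: signal is fraction of cell area covered by stained E-selectin grains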;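 for nuclei count: 100% = median nuclei count of all wells on the same plate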). The following applies: HUVEC TNFalpha-induced E-selectin immunofluorescence imaging, at 2 µM; inhibition: stronger effect = higher value; nuclei count: measured here: cell number, toxicity.
The target of test [4] is Voltage-gated potassium channel subunit beta-2 (Rattus norvegicus) (UniProt P62483). Put plainly: inhibitors of rat Kvbeta2 reductase activity – biochemical, NADPH fluorescence, primary screen (AID 622;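 active = fluorescence slope higher than the sample average by over 3 SD, cut at about -0.22 in these data, passing the limit was not always enough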;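 note: slope of raw intensity against log time taken from 70 to 1610 s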). Particulars: recombinant KvBeta, 4-cyanobenzaldehyde reduction, at 10 µM, stronger effect = higher value.
Voltage-gated potassium channel subunit beta-2 (Rattus norvegicus), sequence (P62483 whole entry, looked up): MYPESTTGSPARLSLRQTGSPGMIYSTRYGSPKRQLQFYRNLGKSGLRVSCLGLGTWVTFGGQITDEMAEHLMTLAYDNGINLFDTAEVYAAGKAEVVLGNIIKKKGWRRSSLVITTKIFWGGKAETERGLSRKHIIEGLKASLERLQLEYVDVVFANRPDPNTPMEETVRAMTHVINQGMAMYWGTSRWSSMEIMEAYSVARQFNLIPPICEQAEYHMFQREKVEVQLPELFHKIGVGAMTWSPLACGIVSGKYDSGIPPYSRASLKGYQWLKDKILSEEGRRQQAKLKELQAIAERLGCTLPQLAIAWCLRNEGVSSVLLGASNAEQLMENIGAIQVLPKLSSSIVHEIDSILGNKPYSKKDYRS
The target is the same in test [5]. The experiment in a line: enhancers of rat Kvbeta2 NADPH turnover – biochemical, NADPH fluorescence, primary screen (AID 623;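 active = NADPH fluorescence slope more negative than the mean of all samples by about 3 SD, 99.7% confidence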;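 note: fluorescence intensity change per second fitted from 20 to 320 s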). The following applies: Recombinant KvBeta, NADPH fluorescence decrease slope, 10 min; at 10 µM; stronger effect = lower value.
Test [6] deals with Alpha-2C adrenergic receptor (Homo sapiens) (UniProt P18825). Put plainly: compounds altering alpha2C-coupled GIRK flux – cell-based, HEK293 alpha2C/GIRK1/2, thallium flux, primary screen (AID 624).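 Note: slope of fluorescence ratio to pre-addition baseline per second over 15 to 24 s.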 The following applies: thallium flux BTC fluorescence, at 10 µM, actives lie on both sides.
Alpha-2C adrenergic receptor (Homo sapiens), sequence (P18825 whole entry, looked up): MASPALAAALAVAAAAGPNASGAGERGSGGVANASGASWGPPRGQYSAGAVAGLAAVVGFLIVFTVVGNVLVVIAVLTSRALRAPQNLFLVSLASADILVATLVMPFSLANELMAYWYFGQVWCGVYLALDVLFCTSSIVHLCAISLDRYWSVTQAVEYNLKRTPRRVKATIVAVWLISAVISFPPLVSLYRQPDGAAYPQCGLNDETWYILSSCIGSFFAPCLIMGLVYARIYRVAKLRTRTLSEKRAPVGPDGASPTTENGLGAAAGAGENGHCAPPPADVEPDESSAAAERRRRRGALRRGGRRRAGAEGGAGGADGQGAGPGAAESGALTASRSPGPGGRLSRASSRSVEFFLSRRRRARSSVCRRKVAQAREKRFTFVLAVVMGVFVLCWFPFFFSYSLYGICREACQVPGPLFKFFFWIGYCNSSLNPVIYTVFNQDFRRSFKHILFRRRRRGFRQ
The nature of test [7]: blockers of RIG-like receptor reporter activation – cell-based, Sendai virus stimulus, luciferase, 10K MLSCN set, TLR/RLR signaling modifier project, primary screen (AID 602276;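 active = inhibition at or above 50% at 10 µM; inactive = inhibition below 50%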;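 note: firefly luciferase from ISG56 promoter only with Renilla not read in this screen; 0% = Sendai virus plus DMSO and 100% = medium plus DMSO without virus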). Particulars: HEK293 RL24 IRF3 luciferase reporter, at 10 µM, stronger effect = higher value.
A short description of test [8]: TLR3 IRF3 reporter activation blockers – cell-based, poly I:C stimulus, luciferase, 10K MLSCN set, primary screen (AID 602277;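 active = inhibition of the reporter signal at or above 50%; inactive = inhibition below 50%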). The following applies: HEK293-TLR3 RL24 IRF3 luciferase reporter, at 10 µM, stronger effect = higher value. For orientation: A reporter such as luciferase makes a cellular process visible.

SMILES strings stand for the structures. The source made the active and inactive calls.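 Rule for the calls, unless noted: active = fluorescence slope after compound addition differing from the mean of all screened samples at 99.7% confidence, in either direction; inactive = the rest.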

For the compound `CCN(CCNC(=O)C1CCN(S(C)(=O)=O)CC1)c1ccccc1`, the cell count in test [1] is 395. In addition, the inhibition (commonly the relative decrease from the control value, in per cent) in test [1] was 3.8% (inactive); in test [3], -24.7% (inactive); in test [7], 15.1% (inactive); in test [8], 25.2% (inactive). The inhibition of aggregation in test [2] was -13.1% (inactive). Moreover, the nuclei count in test [2] was determined as 113%; in test [3] it was 117%. Further, the fluorescence slope in test [4] was -0.32 (inactive). Also, the NADPH fluorescence slope in test [5] was -3e-05 (inactive). For the same compound, in test [6], the slope is 0.00548 (inactive).

Turning to `CC1CCCCN1C(=O)Cn1nnc(-c2cccnc2)n1` (centres undefined), in test [1], the cell count was found to be 493. In addition, the inhibition in test [1] is 8% (inactive); in test [3] it was -23.4% (inactive); in test [7] it was 9.95% (inactive); in test [8], 16.3% (inactive). For the same compound, the inhibition of aggregation in test [2] is -12% (inactive). Besides, the values for the nuclei count in test [2] and in test [3] were 93.1% and 95.3%, respectively. In addition, the fluorescence slope in test [4] was -0.485 (inactive). Besides, the NADPH fluorescence slope in test [5] is -4.8e-05 (inactive). In test [6], the slope is 0.00445 (inactive).

`CCCCn1cnc2c1c(=O)n(C)c(=O)n2C`: the cell count in test [1] stood at 797. For the same compound, the inhibition is -7.5% (inactive) in test [1], -35.5% (inactive) in test [3], -11.6% (inactive) in test [7] and -3.57% (inactive) in test [8]. In test [2], the inhibition of aggregation was 25.6% (inactive). For the same compound, the nuclei count was determined as 101% in test [2] and 119% in test [3]. For the same compound, in test [4], the fluorescence slope was -0.374 (inactive). Moreover, the NADPH fluorescence slope in test [5] is -1.9e-05 (inactive). In test [6], the slope is 0.00541 (inactive).

Consider `Cc1ccc(N(C)C(=O)N2CCN(c3ccccn3)CC2)cc1`, for which the cell count in test [1] is 525. Moreover, the inhibition is -0.8% (inactive) in test [1], -41% (inactive) in test [3], 5.03% (inactive) in test [7] and 27.2% (inactive) in test [8]. For the same compound, the inhibition of aggregation in test [2] is 30.2% (inactive). Further, the results for the nuclei count in test [2] and in test [3] were 59.5% and 97.6%, respectively. Moreover, the fluorescence slope in test [4] was -0.59 (inactive). In addition, the NADPH fluorescence slope in test [5] was -2.8e-05 (inactive). For the same compound, the slope in test [6] was 0.00868 (inactive).

Take `CCN1CCN(C(c2cccs2)C(C)NC(=O)c2ccccc2)CC1` (centres undefined): the cell count in test [1] came out at 528. Moreover, the inhibition in test [1] was -0.3% (inactive); in test [3] it was -20.1% (inactive); in test [7] it was 8.51% (inactive); in test [8] it was 39.8% (inactive). The inhibition of aggregation in test [2] is -7.7% (inactive). In addition, the nuclei count in test [2] amounted to 102%; in test [3], 128%. In addition, in test [4], the fluorescence slope was -0.59 (inactive). Besides, the NADPH fluorescence slope in test [5] is -3.6e-05 (inactive). In test [6], the slope is 0.00664 (inactive).

For the compound `COc1ccc(CC(=O)Nc2c3c(nn2-c2cccc(Cl)c2)CS(=O)C3)cc1` (centres undefined), the cell count in test [1] was determined as 466. In addition, the inhibition was 5.7% (inactive) in test [1], -43.1% (inactive) in test [3], 9.81% (inactive) in test [7] and 14.2% (inactive) in test [8]. Further, the inhibition of aggregation in test [2] is -8.1% (inactive). Further, the nuclei count in test [2] came to 101%; in test [3], 87.6%. For the same compound, the fluorescence slope in test [4] was -0.492 (inactive). Also, in test [5], the NADPH fluorescence slope is 2.6e-05 (inactive). Further, the slope in test [6] is 0.00562 (inactive).

In the case of `CCOc1ccc(-n2cc(C(=O)N3CCN(C)CC3)c3cc(OC)c(OC)cc3c2=O)cc1`, the cell count in test [1] was determined as 393. Also, the inhibition is 8.8% (inactive) in test [1], -54.1% (inactive) in test [3], -29.8% (inactive) in test [7] and -2.36% (inactive) in test [8]. In addition, in test [2], the inhibition of aggregation was 0.2% (inactive). Also, the figures for the nuclei count in test [2] and in test [3] were 99.4% and 121%, respectively. Moreover, the fluorescence slope in test [4] was -0.524 (inactive). Further, in test [5], the NADPH fluorescence slope is 1.6e-05 (inactive). For the same compound, in test [6], the slope was 0.007 (inactive).

With `COc1ccccc1N1CC(C(=O)Nc2cccc(C(=O)O)c2)CC1=O` (centres undefined), the cell count in test [1] stood at 495. For the same compound, the inhibition in test [1] is -16.1% (inactive); in test [3] it was -32.1% (inactive); in test [7], -5.85% (inactive); in test [8] it was -4.45% (inactive). Further, the inhibition of aggregation in test [2] is 10.1% (inactive). In addition, the nuclei count was 76.3% in test [2] and 127% in test [3]. Also, in test [4], the fluorescence slope was -0.547 (inactive). The NADPH fluorescence slope in test [5] is 2.1e-05 (inactive). The slope in test [6] was 0.00458 (inactive).

Take `CCOC(=O)Cc1cc(=O)n2[nH]c(C)c(-c3ccc(OC)cc3)c2n1`: in test [1], the cell count was 652. In addition, the inhibition in test [1] was -0.3% (inactive); in test [3], 0.6% (inactive); in test [7], 14.2% (inactive); in test [8] it was 22.5% (inactive). In test [2], the inhibition of aggregation is 19.2% (inactive). Besides, the nuclei count in test [2] amounted to 94%; in test [3] it was 102%. For the same compound, the fluorescence slope in test [4] was -0.301 (inactive). For the same compound, in test [5], the NADPH fluorescence slope was 1.1e-05 (inactive). In test [6], the slope is 0.00404 (inactive).

Values taken from PubChem BioAssay.
